From the antibiotic and cytotoxicity screens of Wong et al. (2023)
Among all 39,000 compounds or so, about 3,300 (8.5%) were called active. Shown is part of a subset that was picked to be rich in actives.

system: HepG2; experiment: cytotoxicity call (relative viability < 0.9); details: 10 µM

SMILES | cytotoxicity call
C[C@@H]1CN([C@H](C)CO)C(=O)c2cccc(NS(C)(=O)=O)c2O[C@H]1CN(C)Cc1ccc(C(=O)Nc2ccccc2N)cc1 | inactive
C[C@H](CO)N1C[C@H](C)[C@@H](CN(C)Cc2ccc(C(F)(F)F)cc2)Oc2ccc(NC(=O)Cc3cn(C)c4ccccc34)cc2CC1=O | inactive
Cc1cc(Cl)cc2sc(N(Cc3ccccn3)C(=O)c3ccc(S(=O)(=O)N4CCCC4)cc3)nc12 | inactive
Cc1ccc(S(=O)(=O)N(C)C[C@@H]2OCCCC[C@H](C)Oc3ccc(NC(=O)c4ccccc4)cc3C(=O)N([C@H](C)CO)C[C@@H]2C)cc1 | inactive
C[C@@H]1CCCCO[C@@H](CN(C)C(=O)Nc2cccc3ccccc23)[C@H](C)CN([C@H](C)CO)C(=O)c2cc(NS(=O)(=O)c3cccs3)ccc2O1 | inactive
C[C@H](CO)N1C[C@H](C)[C@@H](CN(C)Cc2ccc(Oc3ccccc3)cc2)Oc2ccc(NC(=O)Cc3cn(C)c4ccccc34)cc2CC1=O | inactive
COc1ccc(CN(C)C[C@@H]2Oc3ccc(NC(=O)Nc4ccc(C(F)(F)F)cc4)cc3CC(=O)N([C@H](C)CO)C[C@H]2C)cc1 | inactive
C[C@@H]1CCCCO[C@@H](CN(C)C(=O)Cc2ccccc2)[C@H](C)CN([C@@H](C)CO)C(=O)c2cc(NS(=O)(=O)c3ccc(F)cc3)ccc2O1 | inactive
C[C@H]1CN([C@@H](C)CO)C(=O)c2cccc(NC(=O)C3CC3)c2O[C@H]1CN(C)Cc1ccc2c(c1)OCO2 | inactive
COC(=O)c1sccc1NC(=O)Cn1cnc2c1c(=O)n(C)c(=O)n2C | inactive
C[C@H](CO)N1C[C@H](C)[C@@H](CN(C)Cc2ccc(C(F)(F)F)cc2)Oc2ccc(NC(=O)CCCCCC(=O)Nc3ccccc3N)cc2CC1=O | inactive
C[C@H]1CN([C@@H](C)CO)S(=O)(=O)c2ccc(-c3cccnc3)cc2O[C@@H]1CN(C)C(=O)NC1CCCCC1 | inactive
C[C@H]1CN([C@@H](C)CO)C(=O)Cc2cc(NC(=O)Nc3ccc(F)cc3)ccc2O[C@H]1CN(C)Cc1ccc(-c2ccccc2)cc1 | active
C[C@@H]1CN([C@H](C)CO)C(=O)Cc2cc(NS(=O)(=O)c3cccs3)ccc2O[C@@H]1CN(C)S(C)(=O)=O | inactive
C[C@H](CO)N1C[C@H](C)[C@@H](CN(C)S(=O)(=O)c2ccccc2)Oc2c(NS(=O)(=O)c3ccc(F)cc3)cccc2C1=O | inactive
C[C@@H]1CN([C@H](C)CO)C(=O)c2cc(NS(=O)(=O)c3ccccc3)ccc2O[C@@H](C)CCCCO[C@@H]1CN(C)S(=O)(=O)c1ccc(Cl)cc1 | inactive
O=C(CCCCCNC(=O)OCc1ccc(CO[C@@H]2C[C@H](C3CCCCC3)C=C(C(=O)N3CCN(Cc4ccccc4)CC3)O2)cc1)NO | inactive
CO[C@H]1CN(C)C(=O)c2cc(NC(=O)C3CC3)ccc2OC[C@H](C)N(C(=O)CN2CCOCC2)C[C@@H]1C | inactive
C[C@H]1CN([C@@H](C)CO)C(=O)Cc2cc(NS(=O)(=O)c3ccccc3)ccc2O[C@H]1CN(C)S(=O)(=O)c1ccc(F)cc1 | inactive
C[C@H]1CCCCO[C@H](CN(C)C(=O)Nc2ccccc2)[C@@H](C)CN([C@@H](C)CO)C(=O)c2cc(NC(=O)C3CCCCC3)ccc2O1 | inactive
C[C@@H]1CN([C@H](C)CO)C(=O)c2c(c3ccccc3n2C)-c2ccccc2CO[C@@H]1CN(C)Cc1ccc(O)cc1 | inactive
Cc1ccc(S(=O)(=O)Nc2ccc3c(c2)C(=O)N([C@H](C)CO)C[C@H](C)[C@H](CN(C)C(=O)Nc2ccc4c(c2)OCO4)OCCCC[C@H](C)O3)cc1 | active

SMILES | cytotoxicity call
C[C@H]1CN([C@@H](C)CO)C(=O)c2cc(NC(=O)Nc3ccc(C(F)(F)F)cc3)ccc2O[C@H]1CN(C)S(C)(=O)=O | inactive
COc1ccc(C#Cc2ccc3c(c2)O[C@H](CN(C)S(=O)(=O)c2ccccc2F)[C@@H](C)CN([C@@H](C)CO)S3(=O)=O)cc1 | inactive
C[C@@H]1CN([C@H](C)CO)C(=O)Cc2cc(NC(=O)Nc3ccc(C(F)(F)F)cc3)ccc2O[C@@H]1CN(C)Cc1ccncc1 | active
Cc1cccc(S(=O)(=O)N2C[C@@H](O)COC[C@H]3O[C@H](CC(=O)NCc4ccc(Cl)c(Cl)c4)CC[C@@H]32)c1 | inactive
COc1ccccc1C#Cc1cnc2c(c1)C(=O)N([C@@H](C)CO)C[C@@H](C)[C@H](CN(C)C(=O)c1ccc3c(c1)OCO3)O2 | inactive
C[C@H](CO)N1C[C@H](C)[C@@H](CN(C)CC2CCCCC2)OCCCC[C@H](C)Oc2ccc(NC(=O)Nc3ccc(C(F)(F)F)cc3)cc2C1=O | active
O=C(Nc1ccc(C(F)(F)F)cc1)Nc1cccc(Cl)c1 | active
O=C(C[C@H]1C[C@H]2c3cc(NC(=O)Nc4ccccc4F)ccc3O[C@H]2[C@@H](CO)O1)NCc1ccc(Oc2ccccc2)cc1 | inactive
C[C@@H]1CCCCO[C@H](CN(C)C(=O)Nc2cccc3ccccc23)[C@@H](C)CN([C@H](C)CO)C(=O)c2cc(NS(=O)(=O)c3ccccc3)ccc2O1 | inactive
CC(C)NC(=O)N(C)C[C@H]1Oc2ccc(NC(=O)Cc3ccccc3)cc2CC(=O)N([C@@H](C)CO)C[C@H]1C | inactive
COc1ccc(NC(=O)N(C)C[C@@H]2OCCCC[C@@H](C)Oc3ccc(NS(=O)(=O)c4ccc(F)cc4)cc3C(=O)N([C@H](C)CO)C[C@@H]2C)cc1 | inactive
COc1ccc(NC(=O)Nc2ccc3c(c2)C(=O)N([C@H](C)CO)C[C@H](C)[C@H](CN(C)Cc2ccc(Oc4ccccc4)cc2)O3)cc1 | inactive
COc1ccc(NC(=O)Nc2ccc3c(c2)C(=O)N([C@@H](C)CO)C[C@H](C)[C@H](CN(C)C(=O)CCC(F)(F)F)OCCCC[C@@H](C)O3)cc1 | inactive
OC[C@H]1CC[C@@H]2O[C@H](CCc3ccc(C#Cc4ccccc4)cc3)[C@H](n3cc(-c4ccccc4)nn3)C[C@@H]2O1 | inactive
C[C@@H]1CN([C@H](C)CO)C(=O)CCCn2nncc2CO[C@@H]1CN(C)C(=O)Nc1ccc(N2CCN(C)CC2)cc1 | inactive
Cc1ccc(S(=O)(=O)Nc2ccc3c(c2)C(=O)N([C@H](C)CO)C[C@@H](C)[C@H](CN(C)Cc2ccc(Cl)c(Cl)c2)OCCCC[C@@H](C)O3)cc1 | active
C[C@@H]1CN([C@H](C)CO)C(=O)c2cc(NC(=O)Nc3cccc4ccccc34)ccc2O[C@@H]1CN(C)CC1CCCCC1 | active
C[C@@H]1CN([C@@H](C)CO)C(=O)c2cccc(NC(=O)C3CC3)c2O[C@@H]1CN(C)Cc1ccc(Oc2ccccc2)cc1 | inactive
COc1ccc2c3c([nH]c2c1)[C@@H](CO)N(CC1CCCCC1)C[C@]13CCN(CC1)C(=O)Nc1cccc(c1)F | inactive
C[C@@H]1CN([C@H](C)CO)C(=O)Cc2cc(NS(=O)(=O)c3ccc(Cl)cc3)ccc2O[C@@H]1CN(C)C | inactive
Cc1ccc(S(=O)(=O)N(C)C[C@H]2Oc3ccc(NS(=O)(=O)c4cccs4)cc3C(=O)N([C@H](C)CO)C[C@H]2C)cc1 | inactive
COCCc1ccc(OCC(O)CNC(C)C)cc1.O=C(O)C(O)C(O)C(=O)O (configuration not stated) | inactive

SMILES | cytotoxicity call
CN1CCN(C(=O)[C@@H]2[C@@H](C(=O)O)[C@H]3CC[C@H]2O3)CC1 | inactive
C[C@@H]1CN([C@H](C)CO)C(=O)Cc2cc(NC(=O)CCC(F)(F)F)ccc2O[C@H]1CN(C)Cc1ccc(C(F)(F)F)cc1 | active
COCC(=O)N(C)C[C@@H]1Oc2cc(C#Cc3ccccc3)ccc2S(=O)(=O)N([C@@H](C)CO)C[C@@H]1C | inactive
Cc1noc(C)c1S(=O)(=O)Nc1cccc2c1O[C@H](CN(C)C(=O)NC1CCCCC1)[C@H](C)CN([C@@H](C)CO)C2=O | inactive
C[C@@H]1CCCCO[C@H](CN(C)CC2CCCCC2)[C@H](C)CN([C@H](C)CO)C(=O)c2cc(NC(=O)Nc3ccc4c(c3)OCO4)ccc2O1 | inactive
COc1ccc(OC)c(S(=O)(=O)N2[C@@H]3CC[C@@H](C3)[C@H]2c2nc3cccc(OCc4ccccc4)c3[nH]2)c1 | inactive
C[C@@H]1CN([C@@H](C)CO)C(=O)CCCn2nncc2CO[C@H]1CN(C)C(=O)C1CC1 | inactive
C[C@@H]1CN([C@@H](C)CO)C(=O)c2cccc(NC(=O)Nc3ccccc3)c2O[C@H]1CN(C)Cc1ccc(C(=O)Nc2ccccc2N)cc1 | inactive
Cc1ccc(S(=O)(=O)N(C)C[C@@H]2OCCCC[C@H](C)Oc3ccc(NC(=O)Nc4ccccc4)cc3C(=O)N([C@H](C)CO)C[C@H]2C)cc1 | inactive
CC(C)NC(=O)N[C@H]1C=C[C@H](CC(=O)NCCCN(C)C)O[C@@H]1CO | inactive
C[C@H]1CN([C@@H](C)CO)C(=O)c2cc(NC(=O)Nc3ccc4c(c3)OCO4)ccc2O[C@H]1CN(C)C(=O)Nc1ccc(C(F)(F)F)cc1 | inactive
C[C@@H]1CCCCO[C@@H](CN(C)Cc2ccc(C(F)(F)F)cc2)[C@H](C)CN([C@@H](C)CO)C(=O)c2cc(NC(=O)CCCN(C)C)ccc2O1 | inactive
CN(C)CC(=O)Nc1ccc2c(c1)C(=O)N(C)[C@H]1CC[C@H](CC(=O)Nc3cccc(Cl)c3)O[C@@H]1CO2 | inactive
C[C@@H]1CN([C@@H](C)CO)C(=O)c2cc(NC(=O)CCCN(C)C)ccc2O[C@H]1CN(C)S(=O)(=O)c1ccc(F)cc1 | inactive
CN(Cc1ccc(/C=C/C(=O)Nc2ccc(-c3ccccc3)cc2N)cc1)CC12CC3CC(CC(C3)C1)C2 | active
C[C@@H]1CN([C@H](C)CO)C(=O)c2cc(NC(=O)Cc3ccccc3)ccc2O[C@@H](C)CCCCO[C@@H]1CN(C)C(=O)Nc1cccc2ccccc12 | inactive
C[C@@H]1CCCCO[C@H](CN(C)C(=O)Nc2cccc3ccccc23)[C@H](C)CN([C@@H](C)CO)C(=O)c2cc(NS(=O)(=O)c3cn(C)cn3)ccc2O1 | inactive
Cc1ccc(S(=O)(=O)N(C)C[C@H]2Oc3ccc(NC(=O)Nc4ccc(C(F)(F)F)cc4)cc3C(=O)N([C@@H](C)CO)C[C@H]2C)cc1 | active
Cc1ccc(S(=O)(=O)N2CCOCC2)cc1NC(=O)CN1C(=O)CN(C)C1=O | inactive
C[C@H]1CCCCO[C@@H](CN(C)Cc2ccccc2)[C@@H](C)CN([C@@H](C)CO)C(=O)c2cc(NC(=O)Nc3cccc4ccccc34)ccc2O1 | active
C[C@H]1CN([C@@H](C)CO)C(=O)Cc2cc(NS(=O)(=O)c3ccc(Cl)cc3)ccc2O[C@H]1CN(C)C(=O)Nc1cccc2ccccc12 | inactive
